In the supplement of paper PMC6555819:

How the values were obtained:
Assay in all cases: PBM binding z-score (relative to random genomic background probes); higher = stronger binding; sequences stand for … in GC…GCGATTGACAGCGTAGAATGAAGG
[1] = system: RARb homodimer (NR concentration 270 nM)
Procedure, shortened: (§1)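 Antibodies against each partner of ligand-free nuclear receptor dimers (one per run) detected binding on custom Agilent 4×180K protein-binding microarrays after 1 h incubation. The double-stranded probes had 34-nt variable regions carrying direct-repeat seeds, single-nucleotide variants, half-site ablations and random human genomic background sequences. Binding z-scores, from regression-normalized fluorescence, use the random background probes as reference.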

[2] = system: RARg:RXRa (NR concentration 270 nM, RXRa partner concentration 90 nM)
Procedure, shortened: as §1

[3] = system: RARg homodimer (NR concentration 270 nM)
Procedure, shortened: as §1

[4] = system: RXRa DBDmut IVT, anti-RXR (DBD mutation: RXRa K156A/R161A, NR concentration 90 nM)
Procedure, shortened: as §1

[5] = system: RXRa homodimer (NR concentration 180 nM)
Procedure, shortened: as §1

[6] = system: THRa:RXRa (NR concentration 90 nM, RXRa partner concentration 90 nM)
Procedure, shortened: as §1

[7] = system: THRa homodimer (NR concentration 90 nM)
Procedure, shortened: as §1

[8] = system: VDR homodimer (NR concentration 270 nM)
Procedure, shortened: as §1

Row | Sequence | PBM binding z-score [1] | PBM binding z-score [2] | PBM binding z-score [3] | PBM binding z-score [4] | PBM binding z-score [5] | PBM binding z-score [6] | PBM binding z-score [7] | PBM binding z-score [8]
1 | GATATTAGTTGAAAGGGCAACCGAATGATTCTCG | 2.28 | 1.73 | 1.61 | 1.04 | 1.58 | 0.705 | 0.0377 | 0.787
2 | TTACCAAGGTGAAAGGTCTTTGATGCACGCCTTG | 1.15 | 1.67 | 0.887 | -0.125 | 2.43 | 2.13 | 0.663 | -0.219
3 | CCGACTGGTGCATAAGGTTACCATAAGCCAGCCC | 1.25 | 0.548 | 0.37 | 0.0565 | 0.963 | 1.99 | 1.58 | 0.347
4 | ATCGAAAGGTCGTGAGGTGAGTATACAGAAAGGC | 3.07 | 4.69 | 3.9 | 1.42 | 4.97 | 3.45 | 1.47 | 1.09
5 | TTACCAAGGTGAAGTTCGTTGATCCCTCTGTAGA | 1.18 | 0.78 | 0.824 | 1.02 | 0.97 | 1.8 | 0.676 | 1.66
6 | CCTTACGGGTCACTGACAGGATATAGCATTTGGA | 2.9 | 4.97 | 4.62 | 1.76 | 5.05 | 2.62 | 0.268 | 0.961
7 | AATACAGCGTCACTAGGCCAGAGTAGGTACGAAT | -0.144 | -0.145 | 0.173 | -0.271 | -0.094 | -0.216 | -0.342 | -0.308
8 | CCGACTGGGGCAGACAGGTTACCATACCATCCGG | 0.849 | 0.341 | 0.456 | -0.96 | 0.238 | -0.0397 | 0.0396 | -0.23
9 | ATCTCTAGGTAAAGCTCAGTGAAAGATCGATAGA | -0.225 | 0.103 | 0.259 | -0.165 | -0.128 | 0.19 | -0.0384 | -0.271
10 | ATATGTAGGTTACATCCGGGTTATTCAGGCTATG | 1.32 | 1.65 | 1.4 | 1.14 | 1.84 | 2.18 | 1.08 | 0.79
11 | ACTAGCAGGCCACGGGTCACTCAAGATTAGTCCG | 2.64 | 2.22 | 2.04 | 0.0998 | 2.18 | 1.85 | 0.298 | 0.215
12 | CGAACTAGGTCACGGACAGTGAATCTCCGCACGC | 3.36 | 5.11 | 5.73 | 1.82 | 3.99 | 3.53 | 2.1 | 0.814
13 | CGAACTAGGTCAAAACAGGACAGTGAAGGATGAT | 2.27 | 3.48 | 3.77 | 1.49 | 2.25 | 4.13 | 0.485 | 0.573
14 | GCTAGCAGGCCCTTTGGGTCACTCAATGACGGGC | 1.29 | 0.49 | 0.718 | -0.714 | 0.498 | 1.67 | 0.25 | -0.37
15 | TGTCAAAGTTCAAAGGTAACGCAAGTATCCACAC | 3.97 | 6.5 | 6.22 | 4.42 | 7.38 | 3.23 | 0.0532 | 4.37
16 | CCTTACGGGTCACGAGGTTATAGCGCGACGAGCG | 3.63 | 5.98 | 5.29 | 1.62 | 6.87 | 3.59 | 1.07 | 1.9
17 | ATAGACAGGTGATGAAGGTAACTCAGGCTATCAT | 0.392 | 0.0804 | 0.356 | -0.779 | 0.265 | 0.901 | 0.156 | -0.14
18 | GCTGCTAGGTAAACTGATGGTCAGCTAAAGCTCG | -0.0474 | -0.174 | -0.241 | -0.0334 | -0.342 | -0.142 | -0.754 | -0.973
19 | CTCGAAGGGTCGGTTGAGGTGAGTATACGGATAA | 1.41 | 1.55 | 1.56 | 0.489 | 1.17 | 4.74 | 1.49 | 0.596
20 | TCTAGTTGGTCACGGAGGTCACGCACGACGGGTA | 4.76 | 5.46 | 5.23 | 1.28 | 6.17 | 4.05 | 3.31 | 3.06
21 | TCTAGTTGGTCAAAGGTCGCACACTCGAAATGCG | 3.14 | 4.78 | 2.91 | 1.27 | 5.6 | 2.48 | 0.836 | 1.26
22 | TCATATAGATAAAGGTGAAAGTCGAACGATATGA | 1.08 | 1.29 | 1.2 | 1.18 | 1.9 | 0.819 | -0.268 | -0.308
23 | GTACCAAGGTGAATAGGTCGTTGGTGAGTAGGCG | 1.93 | 2.86 | 1.13 | -0.312 | 1.99 | 1.71 | 0.526 | 0.359
24 | ACTATTAGTTGACGTAGGGCAACCGATACGACGC | 0.993 | 0.445 | 0.82 | 0.582 | 0.328 | 0.925 | -0.0539 | 0.159
25 | ATATGTAGGCTAAGGGTCATTCAGGTTGGTTCGC | 3.85 | 3.93 | 2.76 | 2.03 | 4.31 | 3.16 | 1.17 | 3.63
26 | GCTAGCAGGCCATTTGGATCACTCAATGACGGGC | -0.535 | -0.278 | -0.00293 | 0.0121 | -0.0428 | -0.754 | -0.938 | -0.518

Row | Sequence | PBM binding z-score [1] | PBM binding z-score [2] | PBM binding z-score [3] | PBM binding z-score [4] | PBM binding z-score [5] | PBM binding z-score [6] | PBM binding z-score [7] | PBM binding z-score [8]
27 | TCTTCTAGATCAAAGGTTAAGAAAGCCGAAGCCT | 1.54 | 1.99 | 1.03 | 0.838 | 2.95 | 1.51 | -0.597 | 0.119
28 | AGAATGAGGTTATGATCAGGGAAACAGAATACAT | 0.715 | 1.74 | 1.11 | 1.02 | 2.16 | 2.44 | 0.714 | 0.317
29 | ACTTACGGGTCAACGCGGTTATAGCACGCGTATA | 3.18 | 5.42 | 5.07 | 1.88 | 5.68 | 2.97 | 0.345 | 1.45
30 | TGTTGTAGATCAAAGGTTAAGAAAGCCGAAGCCT | 1.46 | 2.08 | 1.36 | -0.391 | 2.85 | 1.34 | -0.597 | -0.249
31 | CTCCCAAGGTGAACAAGGTCGTTGATTACTATTC | 2.05 | 1.68 | 1.41 | 0.991 | 1.7 | 3.19 | 2.26 | 2.22
32 | TCAGACAGGTGAAGGTAAATCAGGTACGCAGTCG | 0.943 | 0.61 | 0.667 | 1.77 | 1.06 | 1.58 | 0.468 | 0.53
33 | CGTCCAAGGTCAGTGCTAGGTCAGTGAAAGCATT | 4.72 | 6.51 | 6.07 | 2.72 | 4.15 | 3.98 | 2.41 | 2
34 | CGAACTAGGCCATCCAGGACAGTGAATACATTGA | 0.41 | 0.517 | 0.851 | 0.537 | 0.302 | 1.57 | 0.93 | 0.275
35 | AGACCAAGGTGATCGTGAGGTCGTTGATACTAAC | 1.51 | 1.99 | 0.635 | 0.408 | 1.37 | 3.4 | 2.04 | 2.56
36 | CCAGACAGGTGAGAAGGCAACTCAGCCTCGATTA | 0.103 | 0.0395 | 0.271 | 0.0472 | 0.0532 | -0.202 | -0.363 | 0.221
37 | CCTATTGGGCCAAGGTCATTGATCAGTCAAAGCA | 3.15 | 3.81 | 3.22 | 1.62 | 3.07 | 3.6 | 2.3 | 3.13
38 | TCTTGTAGATCAATAGAGGTTAAGACAGTGCGCT | 1.01 | 0.969 | 0.534 | 0.854 | 1.44 | 2.36 | -0.216 | 0.0474
39 | CCGAGTAGGTTATGGGCCATTCAGGCAACGGTGA | 0.655 | 0.305 | 0.328 | -0.165 | 0.5 | 0.298 | 0.0929 | -0.0394
40 | ATCTCTAGGTAAGACTCAGTTCAGTGAAGAACGC | 0.723 | 0.0914 | 0.115 | 0.479 | -0.0944 | 0.922 | 0.796 | 1.42
41 | TCAGACAGGTGTAGGTAACTCAGGTACGCAGTCG | 0.242 | 0.0352 | 0.143 | 1.07 | 0.607 | 0.923 | 0.621 | 0.47
42 | TAGCCTAGATCATGGGCCAGTATACCACGCGAAC | -0.389 | -0.301 | -0.388 | -0.748 | -0.39 | -0.674 | -0.848 | -0.532
43 | CGTCCAAGGTCAATGCTAGGTCAGGGAAAGCATT | 4.99 | 7.46 | 6.5 | 3.47 | 5.08 | 4.67 | 3.21 | 2.33
44 | CCTTACGGGTCACTCCAGGTTATTGCATCGGAGT | 3 | 4.17 | 3.98 | 1.4 | 3.97 | 4.94 | 0.878 | 1.95
45 | ACAGACAGGTGAGGGAAGGTAACTCAGCTGGACG | 0.595 | 0.445 | 0.526 | -0.769 | 0.426 | 2.31 | -0.12 | -0.764
46 | GCGACTGGGTCAAAGCAGGTTACCATAAGGTTGG | 2.76 | 3.65 | 3.32 | 0.713 | 3.11 | 4.65 | 0.279 | 0.45
47 | CCAGACAGGTGAAAAGTAACTCAGTCTGGTACGC | -0.15 | 0.316 | 0.402 | 0.15 | 0.307 | -0.0735 | -0.599 | -0.225
48 | ATCTCTAGGTAAGACACAGTTCAGTGAAGAACGC | 1.33 | 0.686 | 0.694 | 0.59 | 0.755 | 0.849 | 0.689 | 1.37
49 | ACTTACGGGTCAACGAGGTGATAGCACGCGTATA | 2.98 | 5.26 | 4.83 | 2.19 | 5.47 | 3.86 | 0.952 | 1.81
50 | TGAAAGAGGTTATAAGATCAGGGAACGTTGCAAA | 0.261 | 2.01 | 1.15 | 0.022 | 2.37 | 0.935 | -0.921 | -0.105
51 | ACTCGGAGGACAACGGTCAGAGCTACGCCAGTGA | 1.51 | 1.06 | 2.14 | 0.0365 | -0.0292 | 0.773 | -0.132 | -0.272
52 | GGAACGAGGGAAAGTTGATAGCAGAGTTTGATGG | -0.315 | -0.266 | 0.0692 | 0.0118 | -0.106 | -0.351 | -0.268 | -0.209
